# Data published in PubChem BioAssay AID1347418 (Sanford-Burnham Center for Chemical Genomics, 2020).
# Screen size: about 1,300 compounds; about 750 (58%) were called active. Some of the results follow.
# Target: Sulfhydryl oxidase 1 (Homo sapiens) (UniProt O00391)
# Test: inhibition of human sulfhydryl oxidase QSOX1 – biochemical, ROS-Glo H2O2 luminescence, HTS, primary screen (AID 1347418)
# Settings: recombinant QSOX1, ROS-Glo H2O2 luminescence; at 12.5 µM; hits give high values; active = any value above zero
# Sulfhydryl oxidase 1 (Homo sapiens), sequence (O00391 whole entry, looked up): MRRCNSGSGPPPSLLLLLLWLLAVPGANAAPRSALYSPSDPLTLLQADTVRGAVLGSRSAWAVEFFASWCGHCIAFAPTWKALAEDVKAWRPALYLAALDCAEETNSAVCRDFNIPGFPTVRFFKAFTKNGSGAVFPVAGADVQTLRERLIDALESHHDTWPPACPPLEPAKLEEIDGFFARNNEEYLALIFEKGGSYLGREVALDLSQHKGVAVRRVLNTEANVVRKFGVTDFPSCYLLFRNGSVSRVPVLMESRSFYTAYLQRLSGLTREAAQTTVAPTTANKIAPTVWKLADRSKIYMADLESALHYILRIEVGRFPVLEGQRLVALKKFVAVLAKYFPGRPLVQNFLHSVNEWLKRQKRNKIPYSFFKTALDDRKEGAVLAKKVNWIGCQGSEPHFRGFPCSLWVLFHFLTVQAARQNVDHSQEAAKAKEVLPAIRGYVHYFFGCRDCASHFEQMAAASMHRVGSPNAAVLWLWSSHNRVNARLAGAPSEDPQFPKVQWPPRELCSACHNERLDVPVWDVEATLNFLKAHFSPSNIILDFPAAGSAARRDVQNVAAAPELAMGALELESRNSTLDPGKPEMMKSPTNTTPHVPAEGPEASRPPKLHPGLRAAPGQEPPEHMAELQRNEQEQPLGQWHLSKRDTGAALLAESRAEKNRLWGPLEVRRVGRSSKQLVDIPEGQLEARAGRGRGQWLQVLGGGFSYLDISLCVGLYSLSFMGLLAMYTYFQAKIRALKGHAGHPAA
row,Structure (SMILES),inhibition
1,CN(C)CCC(c1ccc(Br)cc1)c1ccccn1 (centres undefined),0.5% (active)
2,N=C(N)c1ccccc1,-3.7% (inactive)
3,c1ccc(C(NCCNC(c2ccccc2)c2ccccc2)c2ccccc2)cc1,6% (active)
4,CC(=O)CCCCn1c(=O)c2c(ncn2C)n(C)c1=O,5.8% (active)
5,OCC1O[C@H](O)C(Cl)C(O)C1O (some centres undefined),4.9% (active)
6,O=c1[nH]c(=O)n([C@H]2C[C@H](O)[C@@H](CO)O2)cc1/C=C/Br,-4% (inactive)
7,CC(=O)N1CCN(c2ccc(OC[C@H]3CO[C@](Cn4ccnc4)(c4ccc(Cl)cc4Cl)O3)cc2)CC1,9.3% (active)
8,OCC1NCC(O)C(O)C1O (centres undefined),0.3% (active)
9,Clc1ccc2c(c1)N=C(N1CCNCC1)c1ccccc1N2,23.2% (active)
10,CCN(CC)CCCC(C)Nc1c2ccc(Cl)cc2nc2ccc(OC)cc12 (centres undefined),0.7% (active)
11,CCCCCCCCCCC/C=C\C(C)(C)/C=C\CCCC(=O)O,9.1% (active)
12,O=C(O)C1=CCCN(CCON=C(c2ccccc2)c2ccccc2)C1,1.1% (active)
13,OCC1O[C@H]([S-])[C@@H](O)C(O)[C@@H]1O.[Au+] (some centres undefined),2.4% (active)
14,CN1[C@@H](CC(=O)c2ccccc2)CCC[C@H]1C[C@H](O)c1ccccc1,4.3% (active)
15,O=C(Nc1ccncc1)c1cc([N+](=O)[O-])ccc1Cl,-4.2% (inactive)
16,N=C(N)SCCc1ccc(CCSC(=N)N)cc1,-2.2% (inactive)
17,N#C/C(=C\c1ccc(O)c(O)c1)C(=O)NCCCNC(=O)/C(C#N)=C/c1ccc(O)c(O)c1,25% (active)
18,Clc1cccc(Cl)c1NC1=NCCN1,-1.9% (inactive)
19,CC(=O)/C(C)=N/O,-5.2% (inactive)
20,COc1cc([C@@H]2c3cc4c(cc3[C@H](O)C3COC(=O)[C@@H]32)OCO4)cc(OC)c1OC (some centres undefined),1.1% (active)
21,CC1=C(/C=C/C(C)=C/C=C/C(C)=C\C(=O)O)C(C)(C)CCC1,-3% (inactive)
22,C[C@H]1O[C@@H](n2cc(F)c(=O)[nH]c2=O)[C@H](O)[C@@H]1O,4.5% (active)
23,c1ccc(CN2CCC3(CCCc4ccccc43)CC2)cc1,3.6% (active)
24,CC(C)COC(=O)OCN1C(=O)CN(CCN2CC(=O)N(COC(=O)OCC(C)C)C(=O)C2)CC1=O,2.6% (active)
25,CC(C)NCC(O)COc1ccc(CC(N)=O)cc1 (centres undefined),-2% (inactive)
26,COc1ccc2c(c1)CCC1C2CC[C@@]2(C)C1CC[C@@H]2NCCCCCCN1C(=O)C=CC1=O (some centres undefined),-7.4% (inactive)

row,Structure (SMILES),inhibition
1,Cn1c(=O)[nH]c2ncn(C)c2c1=O,3% (active)
2,OC(CN1CCN(c2cccc(Cl)c2)CC1)C(c1ccccc1)c1ccccc1 (centres undefined),5.1% (active)
3,CC(C)Cc1ccc(C(C)C(=O)O)cc1 (centres undefined),5.8% (active)
4,O=P(O)(O)C(Cl)(Cl)P(=O)(O)O,5.2% (active)
5,CCCOc1ccccc1-c1nc2n[nH]nc2c(=O)[nH]1,-3% (inactive)
6,Cc1ccc(Cl)c(Nc2ccccc2C(=O)O)c1Cl,6.2% (active)
7,O=C(CCCCCN1CCN(c2ccccc2-c2ccccc2)CC1)NC1CCCc2ccccc21 (centres undefined),2.4% (active)
8,N=S(=O)([O-])Cc1noc2c1C=C[C+]=C2,-4.8% (inactive)
9,O=C1c2c(O)ccc(O)c2C(=O)c2c(NCCNCCO)ccc(NCCNCCO)c21,42% (active)
10,C[C@@H](NCCc1ccc(O)cc1)[C@@H](O)c1ccc(O)cc1,3.9% (active)
11,CNCCC(Oc1ccc(C(F)(F)F)cc1)c1ccccc1 (centres undefined),2.1% (active)
12,CCOC(=O)C1=C(C)NC(C)=C(C(=O)OC)C1c1cccc(Cl)c1Cl (centres undefined),3% (active)
13,CC(=O)N[C@H]1[C@H]([C@H](O)[C@H](O)CO)OC(C(=O)O)=C[C@@H]1O,10.4% (active)
14,CC(C)C[C@H](NC(=O)[C@H](O)[C@H](N)Cc1ccccc1)C(=O)O,9.6% (active)
15,NC(=O)NO,-13.4% (inactive)
16,OCCN1CCN(CCCN2c3ccccc3Sc3ccc(C(F)(F)F)cc32)CC1,43.6% (active)
17,O=c1c(O)c(-c2ccc(O)c(O)c2)oc2cc(O)cc(O)c12,33.1% (active)
18,c1cnc2c(c1)ccc1cccnc12,-2.1% (inactive)
19,CSc1nc(N)c2ncn([C@@H]3O[C+](COP(=O)([O-])OP(=O)(O)O)[C@H](O)C3O)c2n1 (some centres undefined),0.7% (active)
20,NO,-19.9% (inactive)
21,CN(C)c1nc2c(Br)c(Br)c(Br)c(Br)c2[nH]1,7% (active)
22,NC1CCN(O)C1=O (centres undefined),1.1% (active)
23,Nc1ncnc2c1ncn2[C@@H]1O[C@H](COP(=O)(O)CP(=O)(O)OP(=O)(O)O)[C@H](O)C1O (some centres undefined),-6.5% (inactive)
24,COc1ccc(NC(=O)c2ccc(-c3ccc(-c4noc(C)n4)cc3C)cc2)cc1N1CCN(C)CC1,-1.1% (inactive)
25,N[C@@H](Cc1ccc(O)c(O)c1)C(=O)O,9.8% (active)
26,NCCCCNCCCN,1.5% (active)

row,Structure (SMILES),inhibition
1,CCCCNc1ccc(C(=O)OCCN(C)C)cc1,-1.8% (inactive)
2,CCCNC(=O)NS(=O)(=O)c1ccc(Cl)cc1,0.2% (active)
3,COc1ccc(Cl)cc1C(=O)NCCc1ccc(S(=O)(=O)NC(=O)NC2CCCCC2)cc1,-5.6% (inactive)
4,CCOC(=O)C(C)Oc1cccc2c(=O)n(CC(=O)Nc3ccc4c(c3)OCCO4)ccc12 (centres undefined),-3.2% (inactive)
5,COc1cc([C@@H]2c3cc4c(cc3[C@@H](O[C@@H]3O[C@@H]5CO[C@@H](C)O[C@H]5[C@H](O)[C@H]3O)[C@H]3COC(=O)[C@H]23)OCO4)cc(OC)c1O,0% (inactive)
6,CC1=C(C)C(=O)C(CCCCC#CCCCC#CCO)=C(C)C1=O,5.7% (active)
7,O=c1cc(N2CCOCC2)oc2c(-c3ccccc3)cccc12,-2.2% (inactive)
8,O=C(O)/C=C/c1cnc[nH]1,1% (active)
9,CCc1cccc(N(C)C(N)=Nc2cccc3ccccc23)c1,8.7% (active)
10,O=c1ccn([C@@H]2O[C@H](COP(=O)(O)OP(=O)(O)O)[C@@H](O)[C@H]2O)c(=O)[nH]1,-4.1% (inactive)
11,CCC1(O)CC2CN(CCc3c([nH]c4ccccc34)[C@@](C(=O)OC)(c3cc4c(cc3OC)N(C=O)C3[C@]45CCN4CC=C[C@@](CC)([C@@H](OC(C)=O)[C@]3(O)C(=O)OC)[C@H]45)C2)C1 (some centres undefined),-0.2% (inactive)
12,NC/C=C/C(=O)O,-2.4% (inactive)
13,CCC(=O)N1CCN(C(=O)c2ccccc2)CC1,-5.7% (inactive)
14,Cc1cccc(C2CN(C)CCc3c2cc(O)c(O)c3Cl)c1 (centres undefined),25% (active)
15,O=Nc1ccc2oc(=O)ccc2c1,16.8% (active)
16,Cn1cnc2c(NCc3ccccc3)nc(NCCO)nc21,1.3% (active)
17,CC1CC2C3CCC4=CC(=O)C=C[C@]4(C)[C@@]3(F)[C@@H](O)C[C@]2(C)[C@@]1(O)C(=O)CO (some centres undefined),2.3% (active)
18,CCC(C)N(C)C(=O)c1cc2ccccc2c(-c2ccccc2Cl)n1 (centres undefined),-1.2% (inactive)
19,CO/N=C(\C(=O)N[C@@H]1C(=O)N2C(C(=O)O)=C(COC(C)=O)CS[C@H]12)c1csc(N)n1,-6.9% (inactive)
20,CSc1ccc2c(c1)N(CCC1CCCCN1C)c1ccccc1S2 (centres undefined),46.5% (active)
21,O=C(O)CCc1ccc(NCc2cccc(Oc3ccccc3)c2)cc1,13.1% (active)
22,NC(=O)c1ncn([C@@H]2O[C@H](CO)[C@@H](O)[C@H]2O)n1,-3.1% (inactive)
23,C=CCNc1ncnc2ccc(Br)cc12,-1.1% (inactive)
24,Cn1cc(C(F)(F)F)nc1-c1ccc(OCC(O)CNCCOc2ccc(O)c(C(N)=O)c2)cc1 (centres undefined),5.6% (active)
25,CN1CCc2cc(O)c(O)cc2C(c2ccccc2)C1 (centres undefined),14.7% (active)
26,Nc1nc2c(cnn2CCc2ccccc2)c2nc(-c3ccco3)nn12,1.8% (active)

row,Structure (SMILES),inhibition
1,CCN(CC)CCOC(=O)c1ccc(N)cc1,-3.4% (inactive)
2,O=c1[nH]ccc2c(O)cccc12,4.1% (active)
3,CN(C)C(N)=NCCC[C@H](N)C(=O)O,0.3% (active)
4,O=c1c(-c2ccc(O)cc2)coc2cc(O)ccc12,7.6% (active)
5,O=C1NC(=O)C(c2ccccc2[N+](=O)[O-])=C1Nc1ccc(O)c(Cl)c1,35.4% (active)
6,C=CC[C@H](N)C(=O)O,4.9% (active)
7,C[C@]12CCC(=O)C=C1CC[C@@H]1[C@@H]2[C@@H](O)C[C@@]2(C)[C@H]1CC[C@]2(O)C(=O)CO,-7.5% (inactive)
8,Nc1nc2c(ncn2COC(CO)CO)c(=O)[nH]1,0.2% (active)
9,CN1C2CCCC1CC(NC(=O)c1nn(C)c3ccccc13)C2 (centres undefined),3% (active)
10,CN(C)c1cc2c(Nc3ccc4c(cnn4Cc4ccccc4)c3)ncnc2cn1,-0.7% (inactive)
11,NC(=O)CNCCC(c1ccccc1)c1ccccc1,2.2% (active)
12,Cc1cccc(C)c1OCC(N)C(C)C (centres undefined),4.5% (active)
13,O=c1ccc2c(OCCCCc3ccccc3)c3ccoc3cc2o1,2.3% (active)
14,CCCCNc1cc(C(=O)O)cc(S(N)(=O)=O)c1Oc1ccccc1,-3.4% (inactive)
15,O=C1N=C([O-])CN1/N=C/C1=C[C+]=C(c2ccc([N+](=O)[O-])cc2)O1,3.6% (active)
16,O=C(O)c1cc(=O)c2ccccc2[nH]1,5.6% (active)
17,N=c1ccn2c(n1)OC1C(O)[C@@H](CO)O[C@H]12 (some centres undefined),7.2% (active)
18,Nc1nc(OCC2CCCCC2)c2[nH]cnc2n1,0% (inactive)
19,CNC[C@H](O)c1ccc(O)c(O)c1,8.4% (active)
20,NC(=O)N1c2ccccc2C=Cc2ccccc21,-1.4% (inactive)
21,Clc1ccc2nsnc2c1NC1=NCCN1,1.5% (active)
22,Oc1cc2c(cc1O)C(c1ccccc1)CNCC2 (centres undefined),5.7% (active)
23,Cc1cccc(C)c1NC(=O)C(C)N (centres undefined),8% (active)
24,COC(=O)C1=C(C)NC(C)=C([N+](=O)[O-])C1c1ccccc1C(F)(F)F (centres undefined),-3.4% (inactive)
25,NC(N)=NCCCCN=C(N)N,7.2% (active)
26,O=c1[nH]c(=S)[nH]c(-c2ccccc2)c1Cc1c(O)ccc2ccccc12,9% (active)
